Test results: PubChem BioAssay (NCATS)
Results filed as inconclusive are left out. The source made the active and inactive calls. Calls come from the whole dose curve; as a rule, active = well fitted curve in the direction sought with a large enough effect; inconclusive = small, poorly fitted or top-dose-only effect, or another doubt; inactive = no such curve, though single readings can be large; an effect the other way counts as inactive or inconclusive.

Key:
[1] = biological target: Glutathione peroxidase 1 (Homo sapiens) (UniProt P07203); assay: Primary qHTS Assay for Inhibitors of Recombinant Selenoprotein Glutathione Peroxidase 1 (GPX1) (AID 1845191); note: nearly all actives have a fitted effect of over 65% in size; for activity, negative = inhibition: % is set by controls: 0 for no effect and ±100 for the full control effect
Sequence of Glutathione peroxidase 1 (Homo sapiens) (P07203 whole entry, looked up): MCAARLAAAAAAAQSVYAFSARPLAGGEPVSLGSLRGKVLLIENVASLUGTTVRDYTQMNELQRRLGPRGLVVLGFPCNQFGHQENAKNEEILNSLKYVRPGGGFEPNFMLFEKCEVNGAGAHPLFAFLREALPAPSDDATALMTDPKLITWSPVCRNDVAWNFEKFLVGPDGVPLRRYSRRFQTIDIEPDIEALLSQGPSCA
How it was run: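 GPX1 10 nM, GR 100 nM, GSH 1 mM, NADPH 0.5 mM, CHP 0.5 mM (final). 30-min cpd preincubation, RT. Ex340/Em450 read t=0, t=15 min.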

[2] = biological target: Phospholipid hydroperoxide glutathione peroxidase GPX4 (Homo sapiens) (UniProt P36969); assay: Primary qHTS Assay for Inhibitors of Recombinant Selenoprotein Glutathione Peroxidase 4 (GPX4) (AID 1845192); note: series mostly up to about 50 µM; % is set by controls: 0 for no effect and ±100 for the full control effect; nearly all actives have a fitted effect of over 65% in size
Sequence of Phospholipid hydroperoxide glutathione peroxidase GPX4 (Homo sapiens) (P36969 whole entry, looked up): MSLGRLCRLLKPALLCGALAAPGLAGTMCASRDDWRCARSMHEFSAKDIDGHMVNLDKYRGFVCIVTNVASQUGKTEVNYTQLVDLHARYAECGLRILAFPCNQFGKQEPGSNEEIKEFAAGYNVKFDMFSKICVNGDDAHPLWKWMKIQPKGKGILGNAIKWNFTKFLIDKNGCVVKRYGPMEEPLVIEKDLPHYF
How it was run: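 qHTS, GR-coupled: GPX4 200 nM + cpd 30 min RT → GSH 1 mM, NADPH 0.5 mM, GR 100 nM → CHP 0.5 mM start; fluor 340/450 at t0 and t15 min; no-enzyme wells as control.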

[3] = biological target: Luciferin 4-monooxygenase (Photinus pyralis) (UniProt P08659); assay: Primary firefly luciferase (FLuc) qHTS assay for identification of artifact compounds. (AID 1845220); note: nearly all actives have a fitted effect of over 60% in size; note: potency is the fitted concentration of half-maximal effect;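 for activity change, negative = inhibition: series mostly up to about 54 µM; plate controls were DMSO vehicle for no effect and no enzyme for full effect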
How it was run: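 In this counter-screen for luciferase artifacts, test compounds met substrate (10 uM each luciferin and ATP) before 10 nM enzyme started the reaction. Light output was measured 5 min later.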

[4] = Primary fluorescence-based thiol-reactive (MSTI) qHTS assay for identification of artifact compounds. (AID 1845221); note: nearly all actives have a fitted effect of over 65% in size; note: potency is the fitted concentration of half-maximal effect;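 for activity change, negative = thiol reactive: series mostly up to about 54 µM; thiol-reactive compounds lower the probe fluorescence signal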
How it was run: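 MSTI probe at 4 uM final in 2% DMSO/PBS pH 7.4; compounds, 1 h at room temperature in dark. Fluorescence Ex/Em 525/598 nm, normalised to Acetyl-MSTI and MSTI, fitted to 4-parameter Hill.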

[5] = test system: Nanoluciferase (engineered Oplophorus gracilirostris luciferase); assay: Primary Nanoluciferase (NLuc) qHTS assay for identification of artifact compounds. (AID 1845222);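 note: NLuc secreted into diluted conditioned medium of S16 cells; series mostly up to about 54 µM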
How it was run: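 Using secreted nanoluciferase in S16 culture medium (0.22 um filtered, 1:55 dilution), compounds were preincubated 15 min at RT. Signal was generated with Nano-Glo reagent (1:100) over 5 min.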

[6] = HepG2 viability counterscreen (readout 1: protease activity) against the NCATS DSHEA and TCM libraries (AID 1794841);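 note: cells exposed to compounds for about 24 h before the protease read; 0% is about no effect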
How it was run: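 Same wells read twice: first fluorescence from cleaved GF-AFC substrate (25 uM final, 30 min, 37C) for live-cell protease, then CellTiter-Glo luminescence after 30 min at room temperature for ATP. HepG2 cells were exposed ~24 h to substances.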

[7] = Primary redox qHTS assay for identification of artifact compounds. (AID 1845223);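 note: 0% = DMSO and 100% = reference compound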
How it was run: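 Redox-cycling detection via DTT (250 uM final) oxidation coupled to Amplex Red (25 uM)/HRP (250 mU/mL) in HBSS. 15 min preincubation plus 30 min after DTT, room temperature. Ex/Em 525/598 nm; 4-parameter Hill fit against DMSO and 10 uM DA3003.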

[8] = biological target: Cytochrome P450 3A4 (Homo sapiens) (UniProt P08684); assay: qHTS for inhibitors of CYP3A4 against the NCATS DSHEA and TCM libraries (AID 1919971);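 note: % is set by controls: 0 for no effect and ±100 for the full control effect; inhibition lowers luminescence from luciferin made by CYP3A4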
Sequence of Cytochrome P450 3A4 (Homo sapiens) (P08684 whole entry, looked up, canonical isoform): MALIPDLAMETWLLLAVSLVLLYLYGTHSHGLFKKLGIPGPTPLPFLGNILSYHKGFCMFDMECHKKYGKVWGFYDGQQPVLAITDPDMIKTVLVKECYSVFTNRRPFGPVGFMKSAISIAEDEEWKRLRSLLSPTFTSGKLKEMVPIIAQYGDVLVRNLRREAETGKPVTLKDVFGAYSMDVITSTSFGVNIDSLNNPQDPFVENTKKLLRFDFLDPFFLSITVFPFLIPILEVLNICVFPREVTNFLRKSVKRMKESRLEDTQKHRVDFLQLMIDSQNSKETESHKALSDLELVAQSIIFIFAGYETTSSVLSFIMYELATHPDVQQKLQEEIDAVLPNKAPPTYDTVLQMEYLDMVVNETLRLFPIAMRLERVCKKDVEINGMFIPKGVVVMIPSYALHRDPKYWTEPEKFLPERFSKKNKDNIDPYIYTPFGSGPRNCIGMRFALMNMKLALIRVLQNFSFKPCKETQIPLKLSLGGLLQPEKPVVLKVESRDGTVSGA
How it was run: (§1)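 Concentration-response screening with isoform-matched pro-luciferin substrates. The CYP reaction was initiated by NADPH regenerating solution and ran 30-45 min in darkness at room temperature.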

[9] = biological target: Cytochrome P450 2D6 (Homo sapiens) (UniProt P10635); assay: qHTS for inhibitors of CYP2D6 against the NCATS DSHEA and TCM libraries (AID 1919972); note: % is set by controls: 0 for no effect and ±100 for the full control effect
Sequence of Cytochrome P450 2D6 (Homo sapiens) (P10635 whole entry, looked up): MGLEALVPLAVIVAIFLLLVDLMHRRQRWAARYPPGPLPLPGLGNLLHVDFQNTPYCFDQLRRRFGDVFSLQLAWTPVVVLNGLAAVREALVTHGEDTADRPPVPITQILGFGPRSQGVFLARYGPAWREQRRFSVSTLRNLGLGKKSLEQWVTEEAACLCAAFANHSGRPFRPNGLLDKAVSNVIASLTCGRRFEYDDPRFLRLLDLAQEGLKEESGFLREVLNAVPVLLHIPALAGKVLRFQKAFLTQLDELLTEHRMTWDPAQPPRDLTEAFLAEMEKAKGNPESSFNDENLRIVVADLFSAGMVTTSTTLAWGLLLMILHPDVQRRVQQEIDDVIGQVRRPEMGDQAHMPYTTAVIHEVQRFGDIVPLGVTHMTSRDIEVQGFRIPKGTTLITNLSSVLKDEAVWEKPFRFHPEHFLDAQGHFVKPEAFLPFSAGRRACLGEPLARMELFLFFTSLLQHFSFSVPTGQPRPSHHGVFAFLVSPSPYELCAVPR
How it was run: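 CYP2D6 enzyme with pro-luciferin substrate in manufacturer buffer (typically 100 mM KPO4), preincubated 15 min RT with substances (most at 19.5 nM upward); NADPH regeneration system (1x) started 30–45 min RT reaction; P450-Glo luminescence read after 30 min; quinidine as intraplate control.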

[10] = biological target: Cytochrome P450 2C9 (Homo sapiens) (UniProt P11712); assay: qHTS for inhibitors of CYP2C9 against the NCATS DSHEA and TCM libraries (AID 1919973);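 note: luminogenic pro-luciferin CYP2C9 substrate turned into luciferin with NADPH regeneration; series mostly up to about 34 µM; % is set by controls: 0 for no effect and ±100 for the full control effect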
Sequence of Cytochrome P450 2C9 (Homo sapiens) (P11712 whole entry, looked up): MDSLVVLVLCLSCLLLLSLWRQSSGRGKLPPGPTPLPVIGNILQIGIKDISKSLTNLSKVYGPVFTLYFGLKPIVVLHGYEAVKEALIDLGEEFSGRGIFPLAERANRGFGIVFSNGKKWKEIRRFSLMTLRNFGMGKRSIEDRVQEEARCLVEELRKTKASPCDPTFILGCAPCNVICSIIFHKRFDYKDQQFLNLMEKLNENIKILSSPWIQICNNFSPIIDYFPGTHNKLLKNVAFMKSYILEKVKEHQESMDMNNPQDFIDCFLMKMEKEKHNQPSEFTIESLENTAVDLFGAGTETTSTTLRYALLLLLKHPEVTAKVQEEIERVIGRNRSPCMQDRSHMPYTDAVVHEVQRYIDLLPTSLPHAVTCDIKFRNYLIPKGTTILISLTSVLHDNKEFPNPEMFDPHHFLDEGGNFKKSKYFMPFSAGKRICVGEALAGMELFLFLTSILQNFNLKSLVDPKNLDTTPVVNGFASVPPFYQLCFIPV
How it was run: as §1

[11] = biological target: Cytochrome P450 2C19 (Homo sapiens) (UniProt P33261); assay: qHTS for inhibitors of CYP2C19 against the NCATS DSHEA and TCM libraries (AID 1919974);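 note: luminescence from luciferin released by CYP2C19 oxidation of a pro-luciferin substrate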; note: potency is the fitted concentration of half-maximal effect
Sequence of Cytochrome P450 2C19 (Homo sapiens) (P33261 whole entry, looked up): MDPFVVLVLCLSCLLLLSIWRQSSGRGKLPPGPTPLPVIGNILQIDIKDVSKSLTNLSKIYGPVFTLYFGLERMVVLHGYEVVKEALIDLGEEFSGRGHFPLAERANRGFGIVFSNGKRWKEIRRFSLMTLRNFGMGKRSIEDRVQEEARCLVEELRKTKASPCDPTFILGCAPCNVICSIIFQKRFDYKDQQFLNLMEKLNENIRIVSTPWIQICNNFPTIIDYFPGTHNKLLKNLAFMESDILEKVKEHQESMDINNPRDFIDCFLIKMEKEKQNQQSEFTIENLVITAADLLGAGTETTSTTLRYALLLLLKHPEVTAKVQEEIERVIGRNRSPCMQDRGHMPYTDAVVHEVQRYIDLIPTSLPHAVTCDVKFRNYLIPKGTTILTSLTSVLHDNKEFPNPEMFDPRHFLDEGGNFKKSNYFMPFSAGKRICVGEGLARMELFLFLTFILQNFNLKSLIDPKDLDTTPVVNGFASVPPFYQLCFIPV
How it was run: as §1

[12] = KB-3-1 P-gp reporter qHTS against the NCATS DSHEA and TCM libraries (AID 1919975); note: 0% is about no effect
How it was run: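 KB-3-1 parental line, 1536-well qHTS: cells seeded, ~4 h attachment, pintool compound addition, ~72 h at 37C, then CellTiter-Glo, 30 min RT, luminescence. Concentration-response format.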

[13] = biological target: Cytochrome P450 1A2 (Homo sapiens) (UniProt P05177); assay: qHTS for inhibitors of CYPIA2 against the NCATS DSHEA and TCM libraries (AID 1919976);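 note: light from luciferin formed by CYP1A2 from a pro-luciferin substrate; series mostly up to about 37 µM; % is set by controls: 0 for no effect and ±100 for the full control effect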
Sequence of Cytochrome P450 1A2 (Homo sapiens) (P05177 whole entry, looked up): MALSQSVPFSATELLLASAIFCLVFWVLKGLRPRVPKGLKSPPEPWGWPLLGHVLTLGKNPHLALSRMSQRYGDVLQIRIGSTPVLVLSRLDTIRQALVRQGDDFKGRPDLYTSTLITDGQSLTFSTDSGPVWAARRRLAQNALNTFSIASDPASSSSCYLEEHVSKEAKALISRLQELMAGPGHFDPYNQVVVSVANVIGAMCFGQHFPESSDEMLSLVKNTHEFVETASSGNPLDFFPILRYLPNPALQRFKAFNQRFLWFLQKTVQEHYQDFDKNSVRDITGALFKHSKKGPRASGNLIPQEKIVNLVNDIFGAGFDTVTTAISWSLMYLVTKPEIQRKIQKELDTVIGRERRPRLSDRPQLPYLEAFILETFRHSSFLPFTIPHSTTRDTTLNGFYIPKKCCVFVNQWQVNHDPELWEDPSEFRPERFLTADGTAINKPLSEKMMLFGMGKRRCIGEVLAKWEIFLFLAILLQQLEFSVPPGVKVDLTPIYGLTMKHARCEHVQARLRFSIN
How it was run: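 Enzyme and pro-luciferin substrate, or substrate alone as no-enzyme background, are pre-incubated with test samples for 15 min at room temperature. NADPH regeneration system (1x final) initiates a 30-45 min dark reaction; luciferase detection reagent follows before luminescence reading.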

[14] = qHTS Counterscreen for compound interference against the NCATS DSHEA and TCM libraries (AID 1919978); conditions: firefly luciferase detection reagent interference, luminescence;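 note: compounds preincubated with 1 µM D-luciferin or buffer before detection reagent; % of control where 0% means no effect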
How it was run: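 Compounds, titrated from 19.5 nM to 39.8 uM final, were pinned onto 1 uM D-luciferin or plain 100 mM potassium phosphate. After 15 min at room temperature, luciferin detection reagent was added for 30 min before the luminescence read.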

[15] = Dual reporter qHTS for agonist of Pregnane X Receptor (hPXR) against the NCATS DSHEA and TCM libraries: Fluorescence readout (AID 1920058); note: 0% is about no effect
How it was run: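 Cells were plated at 2000 per well and allowed to attach for 5 h. Test substances were pinned in and incubated roughly 24 h. CellTiter-Fluor was then added and fluorescence measured after 1 h.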

[16] = biological target: Nuclear receptor subfamily 1 group I member 2 (Homo sapiens) (UniProt O75469); assay: Dual reporter qHTS for agonist of Pregnane X Receptor (hPXR) against the NCATS DSHEA and TCM libraries: Luminescence readout (AID 1920059); note: 0% is about no effect
Sequence of Nuclear receptor subfamily 1 group I member 2 (Homo sapiens) (O75469 whole entry, looked up): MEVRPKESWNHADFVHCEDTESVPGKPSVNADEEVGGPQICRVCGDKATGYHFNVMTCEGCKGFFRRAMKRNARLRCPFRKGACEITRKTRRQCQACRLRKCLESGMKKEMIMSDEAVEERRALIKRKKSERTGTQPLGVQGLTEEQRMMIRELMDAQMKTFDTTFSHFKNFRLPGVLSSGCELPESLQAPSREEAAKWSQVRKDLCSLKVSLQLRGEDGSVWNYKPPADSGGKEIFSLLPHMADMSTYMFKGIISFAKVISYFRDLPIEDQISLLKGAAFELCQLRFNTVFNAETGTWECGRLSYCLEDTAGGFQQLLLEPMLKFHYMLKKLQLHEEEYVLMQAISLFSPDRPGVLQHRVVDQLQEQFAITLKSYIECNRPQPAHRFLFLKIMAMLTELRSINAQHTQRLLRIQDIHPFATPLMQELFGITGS
How it was run: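 hPXR-LucHepG2 cells in phenol red-free DMEM with 5% charcoal-stripped FBS, 2000 cells/well, attached 5 h, then exposed 24 h at 37C to compounds; rifampicin as positive agonist control (2.8 nM–92 uM). Luciferase luminescence read.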

[17] = biological target: Nuclear receptor subfamily 1 group I member 2 (Homo sapiens) (UniProt O75469); assay: Dual reporter qHTS for antagonist of Pregnane X Receptor (hPXR) against the NCATS DSHEA and TCM libraries: Luminescence Readout (AID 1920060);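 note: HepG2 cells carrying hPXR luciferase reporter stimulated with rifampicin at 2 µM; 0% is about no effect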
How it was run: (§2)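 HepG2 hPXR-Luc, 2000 cells/well, charcoal-stripped FBS medium; 5 h attach; RIF 2 uM final; 24 h 37C/5% CO2; CellTiter-Fluor 1 h, fluor 405/540; ONE-Glo 30 min RT, lum.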

[18] = Dual reporter qHTS for antagonist of Pregnane X Receptor (hPXR) against the NCATS DSHEA and TCM libraries: Fluorescence Readout (AID 1920061); note: 0% is about no effect
How it was run: as §2

Cc1cc(OCc2nc(-c3ccccc3Cl)cs2)ccc1OCC(=O)O
active: Potency [3] 9.53 µM
inactive: Potency [1] | Potency [2] | Potency [4] | Potency [5]

CO[C@H]1C[C@@H]2CC[C@@H](C)[C@@](O)(O2)C(=O)C(=O)N2CCCC[C@H]2C(=O)O[C@H]([C@H](C)C[C@@H]2CC[C@H](n3cnnn3)[C@H](OC)C2)CC(=O)[C@H](C)/C=C(\C)[C@@H](O)[C@@H](OC)C(=O)[C@H](C)C[C@H](C)/C=C/C=C/C=C/1C
inactive: Potency [1] | Potency [2] | Potency [3] | Potency [4] | Potency [5]

C[C@@H]1O[C@@H](O[C@H]2[C@H](O)[C@@H](C(=O)O)O[C@@H](O[C@H]3CC[C@@]4(C)C(CC[C@]5(C)C4CC=C4C6CC(C)(C)CC[C@]6(C(=O)O)CC[C@]45C)C3(C)C)[C@@H]2O[C@@H]2OC[C@@H](O)[C@H](O)[C@H]2O)[C@H](O)[C@H](O)[C@H]1O (some centres undefined)
inactive: Potency [1] | Potency [2] | activity change, negative = inhibition [3] 1.83% [at 11.6 µM] | activity change, negative = thiol reactive [4] 129% [at 11.5 µM] | activity, negative = inhibition [5] 0.398% [at 11.6 µM]

OC[C@H]1O[C@@H](OC[C@H]2O[C@@H](OC/C=C/c3ccccc3)[C@H](O)[C@@H](O)[C@@H]2O)[C@@H](O)[C@@H]1O
inactive: outcome [6] | Potency [1] | Potency [2] | Potency [3] | Potency [5] | Potency [7] | outcome [8] | outcome [9] | outcome [10] | Potency [11] | outcome [12] | Potency [13] | max response [14] -0.863% | outcome [15] | outcome [16] | outcome [17] | outcome [18]
active: Potency [4] 10.3 µM

CC(C)=CCC[C@](C)(O[C@@H]1O[C@H](CO[C@@H]2O[C@H](CO)[C@@H](O)[C@H](O)[C@H]2O)[C@@H](O)[C@H](O)[C@H]1O)C1CC[C@]2(C)[C@@H]1[C@H](O)CC1[C@@]3(C)CC[C@H](O[C@@H]4O[C@H](CO)[C@@H](O)[C@H](O)[C@H]4O[C@@H]4O[C@H](CO)[C@@H](O)[C@H](O)[C@H]4O)C(C)(C)[C@@H]3CC[C@]12C (some centres undefined)
active: Potency [11] 1 µM
inactive: outcome [6] | Potency [2] | activity change, negative = inhibition [3] -9.29% [at 11.6 µM] | activity change, negative = thiol reactive [4] 44.5% [at 11.5 µM] | activity, negative = inhibition [5] 0.108% [at 11.6 µM] | redox activity (% of DA3003) [7] 5.05% [at 11.5 µM] | outcome [8] | outcome [9] | outcome [10] | outcome [12] | max response [14] -2.77% | outcome [15] | outcome [16] | outcome [17] | outcome [18]

CC(=O)OC[C@]12[C@H](OC(C)=O)C(=O)[C@@H]3[C@@H](OC(C)=O)[C@@]14O[C@@]3(C)COC(=O)c1cccnc1[C@@H](C)[C@H](C)C(=O)O[C@@H]([C@H](O)[C@@H]2OC(C)=O)[C@]4(C)O
inactive: Potency [1] | Potency [2] | Potency [3] | Potency [4] | Potency [5]
